# Assay results reported in PubChem BioAssay (Tox21).
# Inconclusive results are not listed. Where a call stands in place of a potency, no number is given. Unmarked numbers belong to inactive results. The source made the active and inactive calls. Calls follow the shape of the dose curve; as a rule, active = well fitted activation curve with a large enough effect in the repeat runs; inconclusive = weak or mixed curves; inactive = flat fitted curve, though single readings scatter.
# Assay: A CellTox Green Cytotoxicity Assay to monitor cytotoxicity in HEK293 cells - 8 hour (AID 1224884); also: nearly all actives have a fitted effect of over 35% in size
# Details: CellTox Green fluorescence; series mostly up to 76.8 µM
# Method in brief: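 Tox21 screen in HEK293: membrane-impermeant cyanine dye fluoresces on binding dead-cell DNA; compound pinned 5 h post-seeding, plates held at 37 C, signal read repeatedly through 40 h.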
SMILES,Potency,cytotoxicity increase
CC(O)C(CO)C(C)O (stereo not drawn),inactive,
Cc1cc(O)c(Cl)cc1C,inactive,
CCCCCCCCCCCCCCCCN(C)C,,-0.796% [at 6.97 µM]
Cc1ccc2ccccc2n1,inactive,
CCCCC(CC)COC(=O)CC#N (stereo not drawn),inactive,
CCCCCCCCCCCBr,inactive,
COC(=O)C(c1ccccc1Cl)N1CCc2sccc2C1 (stereo not drawn),inactive,
CCO/C=C1\N=C(c2ccccc2)OC1=O,inactive,
C=CCN(CC=C)CC=C,inactive,
CC[N+](C)(CC)CC,inactive,
C/C(Cl)=C/CCl,inactive,
C=CC(C)(CCC=C(C)C)OC(=O)C(C)C (stereo not drawn),inactive,
CCCCC(O)/C=C(C)/C=C/C=C/C(=O)N1CCCC1=O (stereo not drawn),inactive,
CCOCCOCCOC(C)=O,inactive,
CC12CCCC=C1C(=O)OC2=O (stereo not drawn),inactive,
CCCc1ccc(O)c(OC)c1,inactive,
COc1cc(OC)cc(OC)c1,inactive,
CCCCCCC(=O)c1ccccc1,inactive,
CC(=O)SC[C@@H](C)C(=O)N1CCC[C@H]1C(=O)N[C@@H](Cc1ccccc1)C(=O)O,inactive,

SMILES,Potency,cytotoxicity increase
CN(C)CCc1c[nH]c2ccc(C[C@H]3COC(=O)N3)cc12,inactive,
CCCCCCCCS(=O)(=O)O,inactive,
CC(C)(C)C(=O)NCCCC(=O)O,inactive,
CC(C)(C)NCC(O)COc1cccc2c1CCC(=O)N2 (stereo not drawn),inactive,
O=C(c1ccccc1)c1cccc(O)c1,inactive,
CCNC(=O)C(C)OC(=O)Nc1ccccc1 (stereo not drawn),inactive,
Cc1ccccc1OCC(=O)O,inactive,
Nc1nc(Cl)cc(Cl)n1,inactive,
O=C(O)Cc1c(Cl)ccc(Cl)c1Cl,inactive,
CCCCCC(=O)CC,inactive,
CC(C)(Sc1cc(C(C)(C)C)c(O)c(C(C)(C)C)c1)Sc1cc(C(C)(C)C)c(O)c(C(C)(C)C)c1,inactive,
COc1cc(S(N)(=O)=O)cc(C(=O)O)c1OC,inactive,
C=CCCCCCCCCCCCCCC,,2.81% [at 15.8 µM]
CC(C)(C)c1ccc(C(=O)CCCCl)cc1,inactive,
CN(C)CCC[C@@]1(c2ccc(F)cc2)OCc2cc(C#N)ccc21,inactive,
O=c1c(O)c(O)c1=O,inactive,
NNC(=O)CCCCC(=O)NN,inactive,
Cc1ccc(O)c(C(=O)c2ccccc2)c1,inactive,
CCCCCCC(O)CO (stereo not drawn),inactive,
